PubChem BioAssay (Tox21)
Where “and” joins values, the source holds several entries; their conditions need not be identical. Equal values may be shown once. Inconclusive results are not listed. Some compounds were tested as several samples or in several runs, with calls that do not always agree. Calls of active or inactive are those of the source. Unless noted, calls follow the shape of the dose curve; as a rule, active = well fitted curve in the direction sought with a large enough effect in the repeat runs; inconclusive = weak or mixed curves; inactive = no such curve, though single readings can be large; an effect the other way counts as inactive or inconclusive.

Legend:
[1] = qHTS assay to identify small molecule antagonists of the glucocorticoid receptor (GR) signaling pathway - cell viability counter screen (AID 720693); also: nearly all actives have a fitted effect of over 55% in size
[2] = qHTS assay for identifying genotoxic compounds that show differential cytotoxicity against isogenic chicken DT40 cell lines with known DNA damage response pathways - wild type cell line (AID 743012); also: nearly all actives have a fitted effect of over 60% in size; also: potency is read from the fitted curve at half-maximal effect
Method in brief: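 CellTiter-Glo luminescence readout of viability in wild type DT40 cells after 40 h compound exposure at 37 C/5% CO2; 300 cells/well; reagent incubated 30 min at room temperature before reading.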

[3] = qHTS assay for identifying genotoxic compounds that show differential cytotoxicity against isogenic chicken DT40 cell lines with known DNA damage response pathways - Rev3 mutant cell line (AID 743014); also: nearly all actives have a fitted effect of over 55% in size; also: potency is read from the fitted curve at half-maximal effect
[4] = qHTS assay for identifying genotoxic compounds that show differential cytotoxicity against isogenic chicken DT40 cell lines with known DNA damage response pathways - Rad54/Ku70 mutant cell line (AID 743015); also: nearly all actives have a fitted effect of over 60% in size; also: potency is read from the fitted curve at half-maximal effect
[5] = qHTS assay to identify small molecule antagonists of the androgen receptor (AR) signaling pathway - cell viability counter screen (AID 743033; also: nearly all actives have a fitted effect of over 45% in size)
[6] = qHTS assay to identify small molecule antagonists of the androgen receptor (AR) signaling pathway using the MDA cell line - cell viability counter screen (AID 743041; also: nearly all actives have a fitted effect of over 45% in size)
Method in brief: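 Cytotoxicity counter screen: MDA-kb2 AR-luc cells, compound + R1881, 16 h, 37C, 0% CO2; CellTiter-Fluor added at 15.5 h, fluorescence read after 30 min.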

[7] = qHTS assay to identify small molecule antagonists of the thyroid receptor (TR) signaling pathway - cell viability counter screen (AID 743064); also: nearly all actives have a fitted effect of over 50% in size
Method in brief: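 Same-well viability check: GH3.TRE-Luc cells stimulated with 1 nM T3 alongside test compound for 23.5 h, followed by CellTiter-Fluor fluorescence.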

[8] = qHTS assay to identify small molecule antagonists of the thyroid receptor (TR) signaling pathway (AID 743065); also: nearly all actives have a fitted effect of over 55% in size; also: potency is read from the fitted curve at half-maximal effect
Method in brief: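 GH3.TRE-Luc rat pituitary cells (two TREs driving luciferase) were dosed with compound, then stimulated with 1 nM T3 (final) for 23.5 h at 37 C. ONE-Glo luminescence was the read-out, with CellTiter-Fluor fluorescence as the cytotoxicity counter-screen.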

[9] = test system: thyroid hormone receptor (rat, GH3 cells); assay: qHTS assay to identify small molecule agonists of the thyroid receptor (TR) signaling pathway (AID 743066; calls by dose curve; also: potency is read from the fitted curve at half-maximal effect)
[10] = qHTS assay to identify small molecule antagonists of the estrogen receptor alpha (ER-alpha) signaling pathway - cell viability counter screen (AID 743074; calls by dose curve;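 also: HEK293 cells carrying ER-alpha-UAS-bla reporter stimulated with 17beta-estradiol; nearly all actives have a fitted effect of over 45% in size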)
[11] = qHTS assay to identify small molecule antagonists of the estrogen receptor alpha (ER-alpha) signaling pathway using the BG1 cell line - cell viability counter screen (AID 743081);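 also: compound given together with 17beta-estradiol as the ER stimulus; nearly all actives have a fitted effect of over 45% in size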
Aromatase (Homo sapiens) = Aromatase (Homo sapiens) (UniProt P11511); assay: qHTS assay to identify aromatase inhibitors (AID 743083); also: nearly all actives have a fitted effect of over 55% in size
Chain of Aromatase (Homo sapiens) (P11511 whole entry, looked up): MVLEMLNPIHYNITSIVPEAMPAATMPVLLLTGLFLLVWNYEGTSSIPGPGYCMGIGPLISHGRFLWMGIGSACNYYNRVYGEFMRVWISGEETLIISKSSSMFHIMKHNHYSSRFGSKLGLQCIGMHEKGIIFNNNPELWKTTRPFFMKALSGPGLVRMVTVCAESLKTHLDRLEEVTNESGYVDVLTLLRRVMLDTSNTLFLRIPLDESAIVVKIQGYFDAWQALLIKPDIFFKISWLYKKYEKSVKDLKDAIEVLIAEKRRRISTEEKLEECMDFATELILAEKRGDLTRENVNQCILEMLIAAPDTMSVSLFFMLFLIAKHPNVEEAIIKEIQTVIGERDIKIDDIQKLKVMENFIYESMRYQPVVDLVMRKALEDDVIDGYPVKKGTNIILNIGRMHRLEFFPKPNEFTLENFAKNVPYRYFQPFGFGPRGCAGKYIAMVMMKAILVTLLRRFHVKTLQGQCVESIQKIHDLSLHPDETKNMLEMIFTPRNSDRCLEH

[12] = molecular target: Androgen receptor (Homo sapiens) (UniProt P10275); assay: qHTS assay to identify small molecule antagonists of the androgen receptor (AR) signaling pathway (AID 743035; active = well fitted inhibition curve with a large enough effect in the signal ratio in the repeat runs, not every such curve was filed as active; the % refers to the signal ratio)
Chain of Androgen receptor (Homo sapiens) (P10275 whole entry, looked up): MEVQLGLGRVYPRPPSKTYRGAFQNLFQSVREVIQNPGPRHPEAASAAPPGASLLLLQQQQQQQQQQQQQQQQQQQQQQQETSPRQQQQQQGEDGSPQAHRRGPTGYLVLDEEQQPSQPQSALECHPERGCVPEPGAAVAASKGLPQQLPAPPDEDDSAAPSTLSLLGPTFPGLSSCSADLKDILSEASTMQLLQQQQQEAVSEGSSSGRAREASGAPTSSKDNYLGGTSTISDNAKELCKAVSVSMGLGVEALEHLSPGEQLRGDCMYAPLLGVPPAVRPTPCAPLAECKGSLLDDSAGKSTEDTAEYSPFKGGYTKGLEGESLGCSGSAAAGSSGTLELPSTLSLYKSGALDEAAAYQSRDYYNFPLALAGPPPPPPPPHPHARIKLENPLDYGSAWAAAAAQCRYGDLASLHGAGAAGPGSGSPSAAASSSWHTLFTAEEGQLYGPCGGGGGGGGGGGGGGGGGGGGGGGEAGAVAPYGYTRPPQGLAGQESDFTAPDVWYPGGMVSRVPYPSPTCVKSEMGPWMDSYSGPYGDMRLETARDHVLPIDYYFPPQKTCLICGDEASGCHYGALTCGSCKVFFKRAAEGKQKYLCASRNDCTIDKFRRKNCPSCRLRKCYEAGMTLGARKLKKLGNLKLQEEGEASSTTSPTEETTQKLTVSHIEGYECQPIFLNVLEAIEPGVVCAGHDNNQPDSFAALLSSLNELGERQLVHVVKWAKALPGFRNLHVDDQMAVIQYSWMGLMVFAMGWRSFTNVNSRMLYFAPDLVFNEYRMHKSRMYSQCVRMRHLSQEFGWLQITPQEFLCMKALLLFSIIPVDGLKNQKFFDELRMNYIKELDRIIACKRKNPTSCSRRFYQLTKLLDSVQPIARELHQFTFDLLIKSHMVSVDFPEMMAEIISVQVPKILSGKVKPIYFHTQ
Method in brief: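 AR-bla HEK293 reporter cells; 4 h settle at 37C/5% CO2; compound + R1881 agonist, 16 h at 37C; LiveBLAzer B/G FRET substrate 2 h RT; fluorescence intensity read. qHTS format.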

[13] = molecular target: Androgen receptor (Homo sapiens) (UniProt P10275); assay: qHTS assay to identify small molecule agonists of the androgen receptor (AR) signaling pathway (AID 743036; active = well fitted activation curve with a large enough effect in the signal ratio in the repeat runs, with a control signal flat, not every such curve was filed as active; the % refers to the signal ratio)
Method in brief: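 Agonist activity was scored by beta-lactamase reporter fluorescence in stably transfected HEK293 cells exposed to compounds for 16 h at 37C and 5% CO2. Substrate loading took 2 h at room temperature.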

[14] = molecular target: Androgen receptor (Homo sapiens) (UniProt P10275); assay: qHTS assay to identify small molecule agonists of the androgen receptor (AR) signaling pathway using the MDA cell line (AID 743040; also: nearly all actives have a fitted effect of over 20% in size); conditions: MDA-kb2 AR-luc cells, MMTV luciferase, 16 h; activity change: at 70.3 µM (top of the series), stronger effect = higher value
Method in brief: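 Luciferase read-out, ONE-Glo, 30 min RT. Cells: MDA-kb2 AR-luc, MMTV promoter with AR and GR response elements. Compound exposure 16 h, 37C, 0% CO2, after 5 h pre-incubation. qHTS agonist mode.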

[15] = molecular target: Androgen receptor (Homo sapiens) (UniProt P10275); assay: qHTS assay to identify small molecule antagonists of the androgen receptor (AR) signaling pathway using the MDA cell line (AID 743042; also: nearly all actives have a fitted effect of over 55% in size)
Method in brief: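 MDA-kb2 breast carcinoma cells carrying MMTV-luciferase (AR/GR responsive) were co-treated with compounds and the agonist R1881 for 16 h at 37C. Inhibition read as ONE-Glo luminescence; CellTiter-Fluor fluorescence measured in parallel for cytotoxicity.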

[16] = molecular target: Estrogen receptor (Homo sapiens) (UniProt P03372); assay: qHTS assay to identify small molecule antagonists of the estrogen receptor alpha (ER-alpha) signaling pathway (AID 743069; active = well fitted curve in the direction sought with a large enough effect in the signal ratio in the repeat runs, not every such curve was filed as active; the % refers to the signal ratio)
Chain of Estrogen receptor (Homo sapiens) (P03372 whole entry, looked up): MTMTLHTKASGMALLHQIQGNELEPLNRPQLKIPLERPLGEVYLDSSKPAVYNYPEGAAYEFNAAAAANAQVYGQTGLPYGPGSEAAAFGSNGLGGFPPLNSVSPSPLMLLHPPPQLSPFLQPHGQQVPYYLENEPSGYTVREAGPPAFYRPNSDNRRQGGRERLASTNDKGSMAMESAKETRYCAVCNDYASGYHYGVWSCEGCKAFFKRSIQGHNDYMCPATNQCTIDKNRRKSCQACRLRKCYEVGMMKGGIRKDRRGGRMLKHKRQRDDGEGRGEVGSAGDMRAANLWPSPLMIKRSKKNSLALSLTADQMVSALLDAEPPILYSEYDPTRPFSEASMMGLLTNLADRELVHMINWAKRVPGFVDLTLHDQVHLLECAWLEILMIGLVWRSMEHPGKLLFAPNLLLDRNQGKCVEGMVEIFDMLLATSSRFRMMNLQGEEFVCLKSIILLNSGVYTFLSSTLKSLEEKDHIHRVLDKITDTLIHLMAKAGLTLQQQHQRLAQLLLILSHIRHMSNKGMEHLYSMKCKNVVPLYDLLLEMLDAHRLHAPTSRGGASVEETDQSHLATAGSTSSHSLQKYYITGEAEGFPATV
Method in brief: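 Beta-lactamase FRET fluorescence is read after 2 hr at room temperature with LiveBLAzer B/G substrate. Before that, ER-alpha-bla HEK293 cells sit 4 hr after plating, then receive compound plus 17beta-estradiol and incubate 18 hr at 37C.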

[17] = molecular target: Estrogen receptor (Homo sapiens) (UniProt P03372); assay: qHTS assay to identify small molecule agonists of the estrogen receptor alpha (ER-alpha) signaling pathway (AID 743075; calls by dose curve;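 also: HEK293 GripTite cells with ER-alpha and UAS-driven beta-lactamase reporter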)
[18] = molecular target: Estrogen receptor (Homo sapiens) (UniProt P03372); assay: qHTS assay to identify small molecule agonists of the estrogen receptor alpha (ER-alpha) signaling pathway using the BG1 cell line (AID 743079); also: nearly all actives have a fitted effect of over 20% in size
[19] = qHTS assay to identify small molecule antagonists of the estrogen receptor alpha (ER-alpha) signaling pathway using the BG1 cell line (AID 743080; calls by dose curve;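 also: BG1 cells stimulated with 17beta-estradiol alongside compound; nearly all actives have a fitted effect of over 25% in size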)
Method in brief: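 BG1-Luc-4E2 cells (endogenous full-length ER-alpha, stable 4×ERE-luciferase) were starved 5 days in phenol-red-free medium with 10% charcoal-stripped FBS, plated 24 h, then given compound plus 17beta-estradiol for 21.5 h at 37 C; ONE-Glo luminescence read after 30 min.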

Measured: Potency

O=C1C=CC(=O)C=C1
inactive and 10.9 µM (active): [4]
inactive: [1] | [5] | [6] | [7] | [8] | [9] | [10] | [11] | Aromatase (Homo sapiens)
inactive and 9.69 µM (active): [2] | [3]

Nc1ccncc1
not listed: [8]
inactive: all other assays above

CCCCCCOC(=O)c1ccccc1C(=O)OCCCCCC
inactive and 30.6 µM (active): [2]
not listed: [8] | [12] | [13] | [14] | [15]
inactive: all other assays above

CCCCC(CC)COC(=O)c1ccc(C(=O)OCC(CC)CCCC)c(C(=O)OCC(CC)CCCC)c1 (configuration not stated)
not listed: [8] | [12] | [16] | [17] | [18] | [19]
inactive: all other assays above

COc1ccc(C=O)cc1
not listed: [12] | [13] | [14] | [15]
inactive: all other assays above

Nn1cnnc1
not listed: [8] | [12] | [13] | [14] | [15]
inactive: all other assays above

CCCCCCCCC(=O)NCc1ccc(O)c(OC)c1
inactive and 68.6 µM (active): [3]
active: [8] 54.5 µM
not listed: [12] | [13] | [14] | [15]
inactive: all other assays above

N#CC(Br)Br
not listed: [8] | [12] | [13] | [14] | [15]
inactive: all other assays above

Clc1nc(Cl)nc(Cl)n1
active: [2] 15.4 µM
inactive and 15.4 µM (active): [3]
inactive and 13.7 µM (active): [4]
not listed: [12] | [13] | [14] | [15] | [18]
inactive: all other assays above

O=P(O)(O)CCCl
not listed: [12] | [13] | [14] | [15]
inactive: all other assays above

CCN(N=O)C(N)=O
not listed: [12] | [13] | [14] | [15]
inactive: all other assays above

CNC(=O)N(C)c1nnc(C(C)(C)C)s1
not listed: [12] | [13] | [14] | [15]
inactive: all other assays above

C=CCc1ccc(OC)cc1
active: [3] 26.5 µM
not listed: [12] | [13] | [14] | [15] | [16] | [17] | [18] | [19]
inactive: all other assays above

NNC(=S)NN
active: [2] 61.1 µM | [3] 54.5 µM | [4] 43.3 µM
inactive and 61.1 µM (active): [9]
not listed: [8] | [12] | [13] | [14] | [15]
inactive: all other assays above
